This note sets out measurements from PubChem BioAssay AID488896 (Broad Institute, 2010).

Among all 320,000 compounds or so, about 3,100 (0.97%) were called active. What follows is part of a selection rich in actives, with near analogues and random picks from the rest. Unmarked numbers belong to inactive results.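 How the source made its calls: active means mean replicate inhibition of at least 70% and a set share of replicates each scoring 70 or more; inconclusive means meets just one of the two criteria; inactive means fails both criteria.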

In the assay the target is Scavenger receptor class B member 1 (Mus musculus) (UniProt Q61009). Briefly: inhibitors of SR-BI mediated HDL lipid uptake, primary screen, ldlA[mSR-BI] cells, fluorescence, single point (AID 488896).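 Further: 0% = median of neutral control wells and 100% = median of positive control wells.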 Particulars: ldlA[mSR-BI] CHO cells, DiI-HDL uptake fluorescence, 3 h; at 12.5 µM; stronger effect = higher value.
Scavenger receptor class B member 1 (Mus musculus), sequence (Q61009 whole entry, looked up): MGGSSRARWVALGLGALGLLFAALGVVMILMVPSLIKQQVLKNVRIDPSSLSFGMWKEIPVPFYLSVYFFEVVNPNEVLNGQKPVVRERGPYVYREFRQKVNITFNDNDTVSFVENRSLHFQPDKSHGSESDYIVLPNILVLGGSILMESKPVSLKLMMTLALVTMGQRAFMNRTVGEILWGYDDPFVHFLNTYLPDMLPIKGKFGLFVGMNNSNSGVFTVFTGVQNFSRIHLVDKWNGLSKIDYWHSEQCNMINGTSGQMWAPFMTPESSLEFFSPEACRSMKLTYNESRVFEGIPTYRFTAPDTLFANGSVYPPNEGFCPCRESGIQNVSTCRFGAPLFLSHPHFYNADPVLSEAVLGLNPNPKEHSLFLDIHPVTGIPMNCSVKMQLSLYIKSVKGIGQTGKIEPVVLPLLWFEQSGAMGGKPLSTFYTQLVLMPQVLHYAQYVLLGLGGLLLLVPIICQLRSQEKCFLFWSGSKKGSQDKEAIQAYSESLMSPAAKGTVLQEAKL
The term inhibition denotes the drop in the measured response relative to a control, in per cent. As for `O=C(O)c1ccc(NN=CC2=C(N3CCOCC3)/C(=C/c3ccccc3)CC2)cc1`, the inhibition is -13%.
The value for `Cc1ccc(-n2c(SCC(=O)N/N=C/C=C/c3ccccc3[N+](=O)[O-])nc3ccccc3c2=O)cc1` was 74% (active); that for `CN(C)S(=O)(=O)Oc1ccccc1C(=O)Nc1ccccc1Cl` was 79.9% (active); that for `O=C(OC12CC3CC(CC(C3)C1)C2)c1ccc(NCc2cc(O)ccc2O)cc1` was 5.77%.
Turning to `CCOc1ccc(C(C)=O)cc1COC(=O)c1cnc(Cl)c(Cl)c1`, the inhibition was -10.9%.
Consider `O=C(Nc1ccccc1C(=O)O)c1cc(S(=O)(=O)N2CCCCC2)cs1`, for which the inhibition is -2.98%.
Turning to `CCOc1ccc(NC(=O)CN2CCN(CC(=O)Nc3ccc(OC)cc3)CC2)cc1`, the inhibition is 77.8% (active).
Turning to `CNc1nc(=O)n(C2CCCO2)cc1C` (stereo not given), the inhibition was 0.704%.
On to `CCCn1c(C(O)c2ccc(OCC)cc2)nc2ccccc21` (stereo not given), for which the inhibition is 14%.
With `O=C(Nc1ccccc1)c1ccc2c(c1)OCCCO2` the figure was -9.51%; with `CCOc1ccc(-n2c(SCC(=O)Nc3cc(C(=O)O)ccc3Cl)nc3ccccc3c2=O)cc1`, -14%.
With `COc1ccc2[nH]c3c(c2c1)CCN1C(=O)C(CC(=O)NCCc2ccccn2)C[C@H](C(=O)N2CCOCC2)[C@@]31C` (stereo not given in full) the figure was -24.1%; with `COc1ccc2nc(NC(=O)[C@@H]3CCCN3C(=O)c3cccs3)sc2c1`, 14.9%; with `COc1ccc(OC)c(NC(=O)CC(Cc2ccccc2OC)C(=O)O)c1` (stereo not given), -10.9%.
For the compound `N#Cc1c(NC(=O)c2ccc(N3CCOCC3)c([N+](=O)[O-])c2)sc2c1CCCC2`, the inhibition is 83.7% (active).
For the compound `O=C(NNc1nc(N2CCCC2)nc(N2CCCC2)n1)c1ccccc1`, the inhibition was -25.2%.
With `CCCN(CC(=O)Nc1ccccc1C)C(=O)c1ccc(OCC(=O)N2CCOCC2)c(OCC)c1` the figure was 13.8%; with `O=C1NCC(Nc2ccccc2)C(=O)N1` (stereo not given), -24.4%; with `Cc1ccc2occ(/C=N/NC(=O)c3ccccc3C)c(=O)c2c1`, -16.4%.
Regarding `O=C(c1cccc(S(=O)(=O)N2CCCCCC2)c1)N1CCN(Cc2ccccc2)CC1`, the inhibition was 19.3%.
With `O=C(Nc1cccc(NC(=O)N2CCN(c3ccccc3)CC2)c1)N1CCN(c2ccccc2)CC1` the figure was 86% (active).
For `CC(=O)Nc1ccc(-c2csc(NC=C3C(=O)OC(C)(C)OC3=O)n2)cc1`, the inhibition is 4.07%.
With `COC(=O)c1ccc(NCc2cc(O)ccc2O)cc1` the figure was -3.37%; with `CC1=CC(C)(C)N(C(=O)CSc2nccn2C)c2cc(C)ccc21`, -2.67%; with `COc1ccc2sc(-c3ccc(S(C)(=O)=O)cc3)c(C#Cc3cncn3C)c2c1`, 13.9%.
Regarding `Cc1ccc(C(C)C)c(OCCSc2nc3ccccc3n2CC(=O)O)c1`, the inhibition is -2.24%.
The value for `CCN1C[C@@H]2[C@@H]3C(=O)N(Cc4ccccc4)C(=O)[C@@H]3[C@](C)(C1=O)N2C(=O)c1ccc(C(C)(C)C)cc1` was -30.1%.
The value for `COc1ccc(Br)cc1/C=N/NC(=O)c1cccc(S(=O)(=O)N2CCOCC2)c1` was 81.8% (active); that for `Cc1ccc(S(=O)(=O)c2cc3c(=O)n4cccc(C)c4nc3n(CCc3ccccc3)c2=N)cc1C` was -25.8%.
In the case of `Cc1ccc(-c2csc(C(C#N)=C(O)CN3CCN(C(=O)c4ccco4)CC3)n2)cc1`, the inhibition was 4.1%.
For the compound `Cc1cc(C(=O)NNC(=O)c2ccccc2O)c(C)o1`, the inhibition is 13.4%.
The value for `Cc1c[n+]([O-])ccc1[N+](=O)[O-]` was 4.11%; that for `Cc1ccc(C)c(N2CCN(C(=O)CCCCn3c(=O)[nH]c4ccccc4c3=O)CC2)c1` was 16.6%.
With `CCn1c2ccccc2c2cc(NC(=O)COC(=O)c3cc(S(=O)(=O)N4CCCCC4)ccc3Cl)ccc21` the figure was 77.1% (active); with `COc1ccc(NC(=O)C2=NNC(=O)CC2)cc1S(=O)(=O)N1CCCCC1`, 12.9%.
With `COc1ccc(C(CNC(=O)c2ccc(S(=O)(=O)Nc3ccccc3C)cc2)N2CCOCC2)cc1` (stereo not given) the figure was -2.84%; with `Cc1ccc(Cn2c(C)c3cnn(CC(=O)NCCN4CCOCC4)c(=O)c3c2C)cc1`, 22.1%.
`COc1cc(CN2CCC(C(N)=O)CC2)ccc1OCc1ccccc1`: the inhibition is -14.9%.
The value for `CCn1c2ccccc2c2cc(NC(=O)COC(=O)c3ccccc3Br)ccc21` was -7.34%; that for `CC(C)(C)OC(=O)N(Cc1ccccc1)Cc1ccc(OCc2cccc(NC(=O)c3ccccc3)c2)cc1` was 30.4%.
With `O=C(N/N=C/c1ccccn1)c1ccc(S(=O)(=O)N2CCCCCC2)cc1` the figure was 10.6%.
Take `COC[C@@H]1NS(=O)(=O)c2ccc(Br)cc2O[C@H]1c1ccccc1`: the inhibition was 5.43%.
With `CN(C(=O)c1ccc(NC(=O)Cc2cccc(NC(=O)C3CCN(C(=O)c4ccccc4)CC3)c2)cc1)C1CC1` the figure was 15%.
In the case of `Cn1nc(-c2ccc(Cl)cc2)c2cc(C(=O)NCc3ccco3)sc21`, the inhibition is 90.1% (active).
The value for `Cc1ccc(C)c(S(=O)(=O)N(C)c2ccc(OC(=O)C3CCN(C(=O)c4ccc(F)cc4)CC3)cc2)c1` was 12.3%; that for `Cc1cc(C)c(C=NNc2nc3c([nH]2)c(=O)n(C)c(=O)n3C)c(C)c1` was -12.4%; that for `Nc1cc2c(cc1Br)-c1ccc(F)cc1C2=O` was 22.3%.
For the compound `O=S(=O)(Nc1ccc2ccccc2c1)N1CCCCC1`, the inhibition is 1.03%.
With `CCOc1ccc(C(C)=O)cc1COC(=O)CNC(=O)c1cccs1` the figure was 72.6% (active); with `CCC(=O)c1ccc(OC(=O)/C=C/c2cc(OC)c(OC)c(OC)c2)cc1`, 48.6%; with `COc1ccc(C)cc1Nc1nc(C)nc2c1oc1ccccc12`, -8.2%.
With `O=C(NCc1ccccc1)c1cccc(NC(=O)C2CCCCC2)c1` the figure was 0.488%; with `COc1ccc(C(=O)NCCCN2CCOCC2)cc1Br`, -15.8%.
The value for `COc1cccc(C(=O)Nc2nc3ccc(S(C)(=O)=O)cc3s2)c1` was 70.8% (active); that for `Cc1ccc(C(=O)Nc2ccc3c(c2)OCCO3)cc1S(=O)(=O)N1CCOCC1` was 50.5%.
In the case of `O=C(Nc1ccc(C(=O)O)cc1)/C(=C/c1ccc([N+](=O)[O-])cc1)NC(=O)c1ccccc1`, the inhibition was -3.79%.
For the compound `COc1cccc(/C=C2/SC(=S)N(CC(=O)NC3C=CS(=O)(=O)C3)C2=O)c1` (stereo not given), the inhibition is 6.75%.
With `CCC(C(=O)OCC(=O)Nc1ccc(C(=O)Nc2ccc(OC)cc2)cc1)c1ccccc1` (stereo not given), the inhibition is 79.1% (active).
The value for `COc1ccc(CCN2CC(C(=O)OCC(=O)NCc3ccccc3Cl)CC2=O)cc1OC` (stereo not given) was -1.72%.
For `O=C1OC(Oc2ccc(Br)cc2)(c2ccccc2)c2ccccc21` (stereo not given), the inhibition was 0.981%.
The value for `COc1ccc(/C=C2/CCCc3ccccc3C2=O)cc1` was 12.7%; that for `CC1(C)Cc2cccc(OCC(=O)N3CCN(c4ccc([N+](=O)[O-])cc4)CC3)c2O1` was 71.3% (active).
As for `CN(C(=O)c1cccc(NC(=O)Cc2cccc(NC(=O)C3CCCN(C(=O)C4CC4)C3)c2)c1)C1CCC1` (stereo not given), the inhibition was 31.6%.
Regarding `CCCCC(=O)N/N=C(\C)CC(=O)Nc1cc(Cl)ccc1OC`, the inhibition was 27.7%.
On to `C[C@H](O)[C@@H]1C(=O)N2CCc3ccc(N4CCOCC4)cc3[C@@H]2C[C@@H]1N(C)C(=O)C(C)(C)C`, for which the inhibition is -2.83%.
The value for `CCCCCC(=O)Nc1ccc(C(=O)N/N=C/c2ccc([N+](=O)[O-])cc2)cc1` was 92.9% (active).
With `COc1cc(/C=N/NC(=O)c2ccoc2C)ccc1OCCN1CCCCC1` the figure was 3.01%; with `Cc1cccc(C=CC(=O)c2ccc(Cl)cc2)c1`, 0.714%; with `COc1cccc(C(=O)NCCS(=O)(=O)NCC2CCCO2)c1` (stereo not given), -26.7%.
On to `COc1ccc(NC(=S)NCCN2CCC(C)CC2)cc1`, for which the inhibition is 1.02%.
`COc1ccc(C(=O)Nc2cccc(/C=C(/CCC(=O)O)c3nc4ccccc4s3)c2)cc1`: the inhibition was 36.4%.
With `COc1ccc(Cl)cc1C=CC=Nc1ccc(S(N)(=O)=O)cc1` the figure was -39.7%.
With `COc1ccc(OC)c(-c2csc(NC(=O)C3=NNC(=O)CC3)n2)c1` the figure was 74.1% (active).
The value for `CN(O)C(=S)c1ccccc1` was -24.5%; that for `COc1ccc(/C=N/Nc2cc(N3CCOCC3)nc(C)n2)c(OC)c1` was 52.8%.
Turning to `Cc1nc(-c2ccc(Cl)cc2)sc1C(=O)NN`, the inhibition is 25.2%.
With `O=C(N/N=C/c1ccoc1)c1ccc(Cl)cc1Cl` the figure was -28.2%.
Consider `COc1ccc(-c2c(C)cc3oc(=O)cc(-c4ccccc4)c3c2C)cc1OC`, for which the inhibition was 66.6%.
The value for `Cc1cccc(NC(=O)c2sc(-c3ccccc3)nc2-c2ccc([N+](=O)[O-])cc2)c1` was 77.7% (active).
In the case of `CC(=NNC(=S)N1CCCCCC1)c1ccccn1`, the inhibition was 22.4%.
The value for `COc1cc(OC)c(C(=O)Nc2ccccc2-c2ccccc2)cc1OC` was 20.8%; that for `O=C(Nc1cccc(Br)c1)C1CC(=O)N(C2CCCC2)C1` (stereo not given) was -9.43%.
On to `CCOc1ccc(OCCSc2nc3ccccc3n2CC(=O)O)cc1`, for which the inhibition was 71.7% (active).
Take `COCC(=O)N(C)[C@H]1C[C@H]2c3cc(Oc4ccccc4C)ccc3CCN2C(=O)[C@H]1[C@H](C)O`: the inhibition is 5.04%.
On to `c1ccc(-c2c[nH]c(-c3ccccc3)c2)cc1`, for which the inhibition is 9.83%.
`Cc1cc(NC(=O)C(C)SCC(=O)Nc2cccc(S(=O)(=O)N3CCCCCC3)c2)no1` (stereo not given): the inhibition is 41.5%.
With `CC(C)(C)C(=O)OCc1nc(-c2ccc(O)c(O)c2)cs1` the figure was -7.58%; with `O=C1Nc2ccc(Br)cc2/C1=N/N=C/C1=C(N2CCOCC2)C(=C\c2ccccc2)/CC1`, 147% (active); with `COc1ccc(N=C2C=CC(=O)O2)cc1`, -24.8%.
The value for `CCOc1cc(C=NNC(=O)CCCC(=O)NN=Cc2ccc(O)c(OCC)c2)ccc1O` was 7.36%.
